E-sel TNF inh – TNF alpha driven E-selectin expression inhibition; HUVEC TNFa-induced E-selectin immunofluorescence, high content; inhibition, % at 2 µM; actives 0.71% (n = 120,000); AID 1246;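 active means inhibition above the batch mean plus 3 SD, and confirmed as a hit on visual image review, cut at about 43% in these data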
VCAM1 TNFa inh – reduces TNF alpha induced VCAM1 expression in HUVEC; actives 0.48% (n = 95,000); inhibition, % at 2 µM; AID 802; HUVEC TNFa-induced VCAM-1 immunofluorescence, high-content imaging;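 active means inhibition above the batch mean plus 3 SD, with images confirmed as a hit by eye, cut at about 37% in these data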
F-actin modifier – cytoskeleton assembly modification. AID 836. inhibition, % at 2 µM. actives 0.18% (n = 91,000). HUVEC TNFa F-actin phalloidin imaging, high content;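 active means inhibition above the batch mean plus 3 SD and confirmed as a hit by visual image inspection, cut at about 30% in these data, passing the limit was not always enough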
TNFa cytotox – HUVEC cytotoxicity counter-screen, TNF alpha stimulated | HUVEC TNFalpha-stimulated, Hoechst cell count, imaging | cell count reduction, % at 2 µM | actives 0.17% (n = 93,000);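 active means cell count reduction exceeding the screen mean by over 5 SD, scaled to untreated wells per plate, cut at about 78% in these data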;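 further: cells counted after 24 h of TNF alpha exposure following the 1 h pretreatment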
Each line names hits and unclear results; the compound was inactive in the other large screens. This is a sample that favours compounds with a hit; in the whole collection about 1.2% have one here.

O=C(NCCC1=CCCCC1)c1coc(=O)c(Br)c1	E-sel TNF inh 86
O=C(COc1ccc(/C=N/NC(=O)C(=O)N2CCCCCC2)cc1)Nc1ccccc1Cl	E-sel TNF inh 69.8 (no result: VCAM1 TNFa inh, F-actin modifier, TNFa cytotox)
Cc1cc([N+](=O)[O-])nn1CC(=O)N1c2ccccc2CC1C (configuration not stated)	none (no result: VCAM1 TNFa inh, F-actin modifier, TNFa cytotox)
O=C(NCCC1=CCCCC1)c1ccc(=O)oc1	none
Cc1ccc(OCC(=O)N2CCN(C(=O)Cc3ccccc3)CC2)cc1	F-actin modifier 71
CCN1C(=O)c2cccc3c(S(=O)(=O)Nc4c(C)n(C)n(-c5ccccc5)c4=O)ccc1c23	none
O=C(COC(=O)CNC(=O)c1ccc(Br)o1)Nc1ccccc1OC(F)F	none (no result: VCAM1 TNFa inh, F-actin modifier, TNFa cytotox)
Cc1cc(N)ccc1S(C)(=O)=O	none
Cc1cc(NC(=O)c2nn3cccnc3c2Cl)no1	none (no result: E-sel TNF inh)
C/C(=N\NC(=O)CCC(=O)Nc1ccccc1)c1cccs1	none (no result: VCAM1 TNFa inh, F-actin modifier, TNFa cytotox)
COc1ccccc1C(=O)NCCN1CCN(C(=O)c2ccccc2OC)CC1	E-sel TNF inh 100
Cn1c(CCNC(=O)C2CCCCC2)nc2cc(NC(=O)c3cccs3)ccc21	E-sel TNF inh 63.1 (no result: VCAM1 TNFa inh, F-actin modifier, TNFa cytotox)
COc1ccccc1C1/C(=C(/O)c2ccc(C)cc2)C(=O)C(=O)N1CCN1CCOCC1 (configuration not stated)	E-sel TNF inh 70 (no result: VCAM1 TNFa inh, F-actin modifier, TNFa cytotox)
COc1ccc(Cn2c(CCC(=O)O)nc3cccnc32)cc1	VCAM1 TNFa inh 93 (no result: E-sel TNF inh)
COc1cc2c3nnc(-c4ccc(F)cc4)c-3cn(Cc3ccccc3)c2cc1OC	F-actin modifier 33
CCN(CC)c1ccc2c(c1)OC(N)=C(C#N)C2c1cccnc1 (configuration not stated)	VCAM1 TNFa inh 39 (no result: E-sel TNF inh)
CC(C)C(C(=O)Nc1ccc2c(c1)OCCOCCOCCOCCO2)N1C(=O)c2ccccc2C1=O (configuration not stated)	none (no result: VCAM1 TNFa inh, F-actin modifier, TNFa cytotox)
C=CCn1c(N2CCCCCC2)nc2c1c(=O)n(C)c(=O)n2C	none
NC(=O)c1ccc(C(F)(F)F)n(Cc2cccc(Cl)c2)c1=O	none
CN(Cc1ccccc1)c1nc2c(c(=O)[nH]c(=O)n2C)n1CCSc1ncccn1	none
O=C(Nc1ccc(Br)cc1)c1ccco1	none
CCOC(=O)Cc1c(C)nc2c(-c3ccccc3)c(C)[nH]n2c1=O	none
O=C(N/N=C/c1ccc(O)cc1)c1ccc(COc2cc(Cl)ccc2Cl)o1	E-sel TNF inh 96.0
CC(=O)c1ccc(NC(=S)N2CC(C)CC(C)C2)cc1 (configuration not stated)	E-sel TNF inh 77 (no result: VCAM1 TNFa inh, F-actin modifier, TNFa cytotox)
COc1ccc(S(=O)(=O)N(CC(N)=O)C2CCCCC2)cc1Cl	E-sel TNF inh 45
CCOC(=O)Cc1nnc(NC(=O)CSc2ccc(Cl)cc2)s1	E-sel TNF inh 67
N#CC1=C(N)Oc2cc(Nc3ccccc3)ccc2C1c1ccncc1 (configuration not stated)	E-sel TNF inh 54
Cc1ccc(C2(c3noc(CN4CCC(c5ccncc5)CC4)n3)CCCC2)cc1	none (no result: VCAM1 TNFa inh, F-actin modifier, TNFa cytotox)
CC(CN1CCOCC1)C(=O)c1ccccc1 (configuration not stated)	none
Cc1cc(NC(=O)CSc2ccc(-c3ccc(F)cc3)nn2)no1	none (no result: VCAM1 TNFa inh, F-actin modifier, TNFa cytotox)
COc1ccc(NC(=O)CSc2nnc(CCC(=O)Nc3ccc(C)c(Cl)c3)n2C)cc1	none
Cc1cc(C)n(-c2nc(Nc3ccccc3)nc(-n3nc(C)cc3C)n2)n1	none
COc1ccc(Cn2c(CCC(=O)Nc3ccc(C)cc3)nc3cccnc32)cc1	none
CCN(CC)c1ccc(-c2nn3c(-c4n[nH]c5c4CCC5)nnc3s2)cc1	VCAM1 TNFa inh 47.5
COc1ccccc1-n1c(=O)[nH]c2c(C(N)=O)nc(C3CCCCC3)nc21	E-sel TNF inh 68.5
CC1CC(Nc2ccccc2)=CC(=O)O1 (configuration not stated)	E-sel TNF inh 43.8
O=C(/C=C/Nc1cccc(C(F)(F)F)c1)c1ccc(Oc2ncccn2)cc1	E-sel TNF inh 64
CC(=O)Nc1ccc(NC2(C)C(=O)c3ccccc3C2=O)cc1	VCAM1 TNFa inh 92.8, TNFa cytotox 87.6 (no result: E-sel TNF inh)
Cc1ccccc1OCCCC(=O)Nc1ccc(N2CCOCC2)cc1	E-sel TNF inh 76 (no result: VCAM1 TNFa inh, F-actin modifier, TNFa cytotox)
O=C(N/N=C/c1ccc(OCC(=O)N2CCCCC2)cc1)c1ccccc1	none
O=C(C1CCN(S(=O)(=O)c2cccc3cccnc23)CC1)N1CCN(C2CCCC2)CC1	none (no result: VCAM1 TNFa inh, F-actin modifier, TNFa cytotox)
CN1CCCN(S(=O)(=O)c2cccc(Cl)c2Cl)CC1	E-sel TNF inh 94 (no result: VCAM1 TNFa inh, F-actin modifier, TNFa cytotox)
Cc1ccc(C)c(NC(=O)CSc2nnc([C@@H](N)Cc3ccccc3)o2)c1	E-sel TNF inh 62
C=CCOc1ccc(CNc2ccc(NC(=O)CC(C)C)cc2)cc1OC	none (no result: VCAM1 TNFa inh, F-actin modifier, TNFa cytotox)
Oc1ccc(-n2cnnn2)cc1	none
COc1nccnc1NS(=O)(=O)c1ccc(NC(=O)c2cccc(C)c2)cc1	none (no result: VCAM1 TNFa inh, F-actin modifier, TNFa cytotox)
CCOc1ccc(C(=O)C(c2ccccc2)N2CCOCC2)cc1 (configuration not stated)	VCAM1 TNFa inh 76 (no result: E-sel TNF inh)
CC1=C(C#N)C(Nc2cccc(C)n2)(C(F)(F)F)C(=O)N1 (configuration not stated)	VCAM1 TNFa inh 91, TNFa cytotox 82 (no result: E-sel TNF inh)
Cc1cccc(Sc2c(C=O)c3ccccc3n2C)c1	none
CC(C)C(C)NC(=O)COC(=O)c1cc(S(=O)(=O)N(C)C)ccc1N1CCCC1 (configuration not stated)	none (no result: VCAM1 TNFa inh, F-actin modifier, TNFa cytotox)
CCc1c(C)c(C#N)c2nc3ccccc3n2c1Cl	E-sel TNF inh 67 (no result: VCAM1 TNFa inh, F-actin modifier, TNFa cytotox)
CCOc1ccccc1N1CCN(C(=O)c2cccc(-c3ccc(O)cc3)c2)CC1	VCAM1 TNFa inh 44
O=S(=O)(c1ccccc1)n1c(C(O)c2ccccn2)cc2ccccc21 (configuration not stated)	none (no result: VCAM1 TNFa inh, F-actin modifier, TNFa cytotox)
CCOC(=O)Cc1c(C)nc2c(-c3ccccc3)c[nH]n2c1=O	E-sel TNF inh 95.8 (no result: VCAM1 TNFa inh, F-actin modifier, TNFa cytotox)
CO/N=C(/CNC(=O)c1ccc(F)cc1)c1ccc(Cl)cc1	none
O=C(Nc1cc(Cl)ccc1Cl)c1ccc(-c2ccccc2)cc1	none (no result: VCAM1 TNFa inh, F-actin modifier, TNFa cytotox)
Cc1ccc(N2CC(C(=O)Nc3ccc4c(c3)OCO4)CC2=O)cc1 (configuration not stated)	TNFa cytotox 89
CCSc1nc2ccccc2n1CC(N)=O	none
Cc1nc(NC(=O)CSc2nnc(Cn3nnc4ccccc43)n2C)sc1C	none (no result: VCAM1 TNFa inh, F-actin modifier, TNFa cytotox)
CN1/C(=C\C(=O)c2cncc(Br)c2)C(C)(C)c2ccccc21	none (no result: VCAM1 TNFa inh, F-actin modifier, TNFa cytotox)
COc1ccc(N=C2SC(C(=O)Nc3ccc(OC)cc3)CC(=O)N2CCN2CCOCC2)cc1 (configuration not stated)	none (no result: VCAM1 TNFa inh, F-actin modifier, TNFa cytotox)
O=C(COc1ccccc1-c1ccccc1)N/N=C/c1cccc2ccccc12	VCAM1 TNFa inh 69
CCN(CC)c1ccc2cc(-c3nc4ccccc4[nH]3)c(=O)oc2c1	F-actin modifier 48
CCCOc1ccc(C(=O)C(c2ccccc2)N2CCOCC2)cc1 (configuration not stated)	none (no result: F-actin modifier)
Cc1nc2ccccc2n1CC(O)COCC1CC=CCC1 (configuration not stated)	TNFa cytotox 96
